A selection: hits, their analogues and other compounds. The true share with any hit is near 19%.
KB-V1 cytotox: kills drug-selected multidrug resistant KB-V1 cells; KB-V1 MDR cells viability, CellTiter-Glo, 72 h; 400,000 tested, 3.4% active; Potency, µM (titrated, usually from 46.1 µM), hits mostly cytotoxic; AID 1347076; also: nearly all actives have a fitted effect of over 60% in size
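Drug-selected KB-V1 cells, grown in DMEM lacking phenol red with 10% FBS, receive compound titrations; after three days at 37 degrees C, surviving cell ATP is quantified by CellTiter-Glo luminescence and responses normalized and curve-fitted.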
KB-3-1 tox: kills parental KB-3-1 adenocarcinoma cells. AID 1347075. Potency, µM (top dose mostly 46.1 µM), most hits filed as cytotoxic. 400,000 tested, 1.4% active. KB-3-1 viability, CellTiter-Glo ATP luminescence, 72 h; also: nearly all actives have a fitted effect of over 60% in size
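KB-3-1 parental drug-naive adenocarcinoma cells in DMEM/10% FBS, incubated 72 h at 37 C with pin-transferred compounds across a concentration series. Viability by CellTiter-Glo luminescence; concentration-response curves fitted after normalization.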
DT40 TDP1 no CPT: qHTS for Inhibitors of human tyrosyl-DNA phosphodiesterase 1 (TDP1): qHTS in cells in absence of CPT | DT40 Tdp1-/- hTDP1 cells, no CPT, ATP luminescence, 48 h | Potency, µM (highest dose often 46.2 µM), for the others: top-dose activity change, negative = growth inhibition, usual class: inhibitors | 420,000 tested, 15% active; also: nearly all actives have a fitted effect of over 55% in size
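DT40 Tdp1-/-;hTDP1 cells, no CPT (DMSO vehicle only), 400 cells/well; compounds pin-transferred; ≥48 hr, 37 °C; CellTiter-Glo 30 min RT dark, luminescence read.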
TDP1 cell CPT: DT40-hTDP1 cell growth loss with CPT. chicken DT40 Tdp1-/-;hTDP1 cells + 20 nM CPT, ATP luminescence, 48 h. Potency, µM (top dose mostly 46.2 µM), without a hit: at the highest dose activity change, negative = growth inhibition, hits mostly inhibitors. 420,000 tested, 12% active. AID 686979; also: nearly all actives have a fitted effect of over 55% in size
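Chicken DT40 Tdp1-/- cells stably complemented with human TDP1 were seeded at 400 cells/well in medium containing 20 nM camptothecin, exposed to pin-transferred compounds, and grown at 37 °C for at least 48 hr. Viability was read as ATP luminescence.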
HT1080-NT tox: kills 2HG-producing HT-1080-NT fibrosarcoma cells. AID 686970. 360,000 tested, 1.6% active. Potency, µM (series often up to 46.1 µM), without a hit: top-dose activity, negative = less viability, most hits filed as cytotoxic. HT-1080-NT fibrosarcoma viability, CellTiter-Glo ATP luminescence, 48 h;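 also: NT is the 2HG producing partner of a matched IDH1 knockdown line; 0% = DMSO-treated cells and -100% = media-only wells without cells; nearly all actives have a fitted effect of over 55% in size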
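Toxicity toward the 2HG-producing NT line was scored as %Activity, normalised to DMSO and no-cell wells, from CellTiter-Glo luminescence after 48 hours' treatment.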
HT1080 IDH1KD tx: toxicity to HT-1080 IDH1 knockdown cells (counter line); HT-1080 IDH1 knockdown viability, ATP luminescence, 48 h; Potency, µM (top dose mostly 46.1 µM), without a hit: at the top dose activity, negative = toxicity, hits mostly cytotoxic; 360,000 tested, 2% active; AID 686971;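 also: 0% = DMSO wells and -100% = cell-free medium wells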
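Assay cells: HT-1080 with IDH1 knockdown, 750 per well, RPMI/5% FBS. Exposure: 48 h at 37 °C following 2 h pre-incubation. Read: CellTiter-Glo luminescence; fitted concentration-response, curve class assigned.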
The depositor's hits bear a star; [ ] = remark or other dose. Calls follow the shape of the dose curve; as a rule, active = well fitted curve in the direction sought with a large enough effect; inconclusive = small, poorly fitted or top-dose-only effect, or another doubt; inactive = no such curve, though single readings can be large; an effect the other way counts as inactive or inconclusive. Unless noted, % is scaled to controls: 0 for no effect and ±100 for the full control effect; potency is read from the fitted curve at half-maximal effect.

Screening C=CCn1c(=O)[nH]c(=O)c2c(N)c(C(=O)c3ccc(OC)cc3)sc21 returned KB-V1 cytotox inactive, KB-3-1 tox inconclusive, DT40 TDP1 no CPT inconclusive, TDP1 cell CPT -4%, HT1080-NT tox -4% and HT1080 IDH1KD tx -3%.
CSc1nnc(-c2ccc(C(F)(F)F)nc2C)o1 was read as KB-V1 cytotox inactive, KB-3-1 tox inactive, DT40 TDP1 no CPT -3%, TDP1 cell CPT 10%, HT1080-NT tox inconclusive and HT1080 IDH1KD tx inconclusive.
Screening CCN(C(=O)c1cc2c(=O)oc3ccccc3c2s1)c1cccc(C(F)(F)F)c1 returned KB-V1 cytotox inactive, KB-3-1 tox inactive, DT40 TDP1 no CPT -5% and TDP1 cell CPT -5%.
`Cc1ccc2c(c1)c1c(n2CC(O)CN2C(=O)CNC2=O)C(=O)CCC1` (centres undefined) gave KB-V1 cytotox inactive, KB-3-1 tox inactive, DT40 TDP1 no CPT 4%, TDP1 cell CPT 7%, HT1080-NT tox 3% and HT1080 IDH1KD tx 1%.
COc1ccccc1CN1CCC2(CC1)c1ccccc1[C@@H](NC(=O)c1ccco1)[C@@H]2OC was read as DT40 TDP1 no CPT -24% and TDP1 cell CPT -17%[9.04 µM].
Cc1cccc(-c2c3c(nc4c2c(=O)n(C)c(=O)n4C)-c2ccccc2C3O)c1 (centres undefined) was read as KB-V1 cytotox inactive, KB-3-1 tox inactive, DT40 TDP1 no CPT 4.6µM*, TDP1 cell CPT 5.8µM*, HT1080-NT tox 5% and HT1080 IDH1KD tx -5%.
`COc1ccc(S(=O)(=O)N2CCN(C3Cc4ccccc4C3)CC2)cc1` gave KB-V1 cytotox 21µM*, KB-3-1 tox inactive, DT40 TDP1 no CPT inconclusive, TDP1 cell CPT -14%, HT1080-NT tox -4% and HT1080 IDH1KD tx 8%.
Screening COc1ccc(-c2noc(CCC(=O)NCCCN3CCN(c4ccc(F)cc4)CC3)n2)cc1 returned KB-V1 cytotox inactive, KB-3-1 tox inactive, DT40 TDP1 no CPT 18µM*, TDP1 cell CPT 18µM*, HT1080-NT tox -13% and HT1080 IDH1KD tx -9%.
Screening CN(C)CCCN(C(=O)C1COc2ccccc2O1)c1nc2ccc(F)cc2s1 (centres undefined) returned KB-V1 cytotox inactive, KB-3-1 tox inactive, DT40 TDP1 no CPT inconclusive, TDP1 cell CPT inconclusive, HT1080-NT tox 12% and HT1080 IDH1KD tx 8%.
`COc1ccc(N2C(=O)NC(NS(=O)(=O)c3ccc(NC(C)=O)cc3)(C(F)(F)F)C2=O)cc1` (centres undefined) gave KB-V1 cytotox inactive, KB-3-1 tox inconclusive, DT40 TDP1 no CPT 2%, TDP1 cell CPT -15%, HT1080-NT tox 2% and HT1080 IDH1KD tx 12%.
CCOC(=O)C1C(=O)C=C(c2ccc(Br)cc2)CC1c1ccco1 (centres undefined) was read as KB-V1 cytotox inconclusive, KB-3-1 tox inconclusive, DT40 TDP1 no CPT inconclusive, TDP1 cell CPT inconclusive, HT1080-NT tox -3% and HT1080 IDH1KD tx -14%.
Screening CCN(C(=O)Cn1nc(Cc2cccnc2)c2ccccc2c1=O)c1cc(C)ccc1C returned DT40 TDP1 no CPT 23µM* and TDP1 cell CPT 23µM*.
Screening CCC(C)(C)NC(=O)C(c1ccc(F)cc1)N(Cc1ccco1)C(=O)c1snc(C(N)=O)c1N (centres undefined) returned KB-V1 cytotox inconclusive, KB-3-1 tox inactive, DT40 TDP1 no CPT -37%, TDP1 cell CPT inconclusive, HT1080-NT tox inconclusive and HT1080 IDH1KD tx inconclusive.
`CCOC(=O)c1sc2nc(NC(=O)COc3ccccc3)sc2c1C` gave KB-V1 cytotox inactive, KB-3-1 tox inactive, DT40 TDP1 no CPT 18µM*, TDP1 cell CPT inconclusive, HT1080-NT tox 18% and HT1080 IDH1KD tx 7%.

Bioassay records (PubChem)
